Shown are actives, neighbours in structure and some others; about 6% of the full set was active somewhere.
DRD3 agonist = agonists of human D3 dopamine receptor; D3R DiscoveRx beta-arrestin cells, luminescence, 90 min; max activation, %; hit rate 0.58% among 410,000; in the data active = max activation above about 30%; also: 0% is about no effect
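Cells at 1500/well, incubated overnight, then treated with pinned compounds (dopamine as control) for 90 min at 37 degrees C. DiscoveRx reagent added for 30 - 60 minutes at room temperature; luminescence read.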
D1 ag = activates the human D1 dopamine receptor; P21728; HEK293 T-REx D1 cells, calcium flux, agonist mode; activation, % at 2 µM; hit rate 1% among 360,000; AID 504660; in the data active = activation above about 30%; also: 0% is about no effect
Target sequence (P21728 whole entry, looked up): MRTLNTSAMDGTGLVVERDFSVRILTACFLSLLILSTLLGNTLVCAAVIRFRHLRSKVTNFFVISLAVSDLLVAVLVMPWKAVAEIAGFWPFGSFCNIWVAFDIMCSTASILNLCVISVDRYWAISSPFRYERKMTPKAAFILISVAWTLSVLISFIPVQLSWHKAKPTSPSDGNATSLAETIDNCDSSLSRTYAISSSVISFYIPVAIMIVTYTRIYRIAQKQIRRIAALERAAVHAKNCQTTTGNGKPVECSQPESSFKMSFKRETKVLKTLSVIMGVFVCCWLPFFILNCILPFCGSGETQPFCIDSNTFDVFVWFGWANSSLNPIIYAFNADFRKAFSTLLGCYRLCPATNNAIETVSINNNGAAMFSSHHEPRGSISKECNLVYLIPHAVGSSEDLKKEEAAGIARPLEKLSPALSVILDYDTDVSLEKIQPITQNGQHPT
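Tetracycline-induced HEK293 TREx D1 cells, force-coupled to calcium signalling, were dye-loaded with a no-wash calcium kit. Compound was pin-added after a 10 s baseline. Fluorescence was read kinetically at 1 cycle/s for 180 s, with calcium rises flagged as agonism.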
D3 antag = antagonists of human D3 dopamine receptor | P35462 | D3R cells, DiscoveRx beta-arrestin luminescence, antagonist mode; hits give low values | max response, negative = inhibition, % | hit rate 2.5% among 360,000; in the data active = max response below about -50%; also: % is scaled to controls: 0 for no effect and ±100 for the full control effect
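Cells plated overnight at 1500 cells/well, then exposed to library compounds with dopamine controls for 90 minutes at 37 degrees C. DiscoveRx reagent added for 30–60 minutes at room temperature; luminescence read, quantitative HTS format.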
D1 PAM = human D1 dopamine receptor positive modulation. P21728. HEK293 TREx D1 cells, calcium flux, dopamine EC20 potentiation. potentiation, % at 10 µM. hit rate 0.036% among 360,000; in the data active = potentiation above about 30%; also: 0% is about no effect
D1 antag = blocks dopamine activation of the human D1 receptor; P21728; HEK293 TREx D1 cells, calcium flux, dopamine EC80; hits give low values; activity change, negative = inhibition, % at 10 µM; hit rate 3.2% among 360,000; AID 504652; in the data active = activity change below about -30%; also: % is scaled to controls: 0 for no effect and ±100 for the full control effect
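After overnight tetracycline induction at 30 C, force-coupled D1 HEK293 cells took up a no-wash calcium dye at room temperature. Compounds were added and monitored 180 s, and the response to EC80 dopamine was then recorded.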
* = called active by the depositor; u = inconclusive; x = no result given.

SMILES	DRD3 agonist	D1 ag	D3 antag	D1 PAM	D1 antag
COc1ccc(OC)c(CCNc2ncnc3onc(-c4ccc(F)cc4)c23)c1	-6	33*	x	-3	-32*
O=C1c2ccccc2C(=O)N1Nc1ccc([N+](=O)[O-])cc1[N+](=O)[O-]	-25	1	-75*	0	4
Cc1ccc([N+](=O)[O-])cc1NC(=O)CN1CCC(C)CC1	-12	0	-84*	8	5
CN1C(C(=O)c2ccccc2)=C(OC(=O)c2ccc(Br)cc2)c2ccccc2S1(=O)=O	-25	4	x	1	-1
Cc1ccc(Cl)c(NC(=O)COC(=O)c2ccccc2C(=O)c2ccc(Cl)c([N+](=O)[O-])c2)c1Cl	-23	2	-71*	-3	-16
CCn1cnc2c1c(=O)n(Cc1cccc(Br)c1)c(=O)n2Cc1ccccc1	35*	12	-1	-1	1
COc1ccc(N2C(=O)C3CC(C)=C(C)CC3C2=O)c(OC)c1 (configuration not stated)	2	1	-16	-6	-5
O=C(Nc1nc(-c2cc3ccccc3oc2=O)cs1)c1ccco1	0	-1	18	-8	-64*
Cc1nn(-c2ccccc2)c2c1N(CC(=O)N1CCN(c3cccc(Cl)c3)CC1)C(=O)CS2	1	2	x	2	1
Nc1ccc(/C=C/C(=O)c2cccs2)cc1	9	82*	10	-7	-12
CCN=C1S/C(=C\c2ccc(N3CCOCC3)cc2C)C(=O)N1CC	9	0	15	4	9
COc1ccc(C(NC(=O)c2cccc(F)c2)c2ccccc2)cc1 (configuration not stated)	-5	12	6	-6	-31*
COc1ccccc1-c1cc2nc(C)c(CCC(=O)NCc3ccco3)c(C)n2n1	2	2	-8	-10	4
O=[N+]([O-])c1ccc(OC/C=C2\Oc3ccc([N+](=O)[O-])cc3C2N2CCOCC2)cc1 (configuration not stated)	-16	3	-18	-3	-69*
COC(=O)C1CCN(S(=O)(=O)c2cc3c4c(c2)CCN4C(=O)CC3)CC1	2	1	18	-4	3
Cc1cccn2cc(-c3cccc(NC(=O)C(C)C)c3)nc12	-7	-3	x	0	4
Cc1cc(C)cc(Cn2cc(CN3CC(N4CCSCC4)CS3(=O)=O)nn2)c1 (configuration not stated)	-1	x	-54*	x	x
COc1ccc(-c2nc3ccccc3s2)cc1NC(=O)c1ccc(F)cc1	2	1	x	-1	15
Cc1ccc2nc(N3CCC(C(=O)N4CCN(c5cccc(Cl)c5)CC4)CC3)[nH]c2c1	-13	43*	x	-2	-11
COc1ccc(Cl)cc1NC(=O)NC(C)c1ccncc1 (configuration not stated)	-24	2	u	-2	4
Cc1ccc2c(c1)N(C(=O)CCC(=O)N1CCN(c3ccccc3)CC1)CCO2	2	2	30	-11	-50*
COC(=O)CC1Oc2ccc(F)cc2-n2cc(-c3ccc(Cl)cc3)nc21 (configuration not stated)	-16	1	x	-2	-9
Cc1ccccc1NC(=O)CCn1cnc2onc(-c3ccc(F)cc3)c2c1=O	-15	24	x	-3	-45*
CC(C)(NC(=O)c1cc(Cl)c2ccccc2c1O)C(=O)O	3	0	11	0	-30*
COc1ccc(C)cc1NC(=O)c1oc2ccc(S(=O)(=O)N3CCC4(CC3)OCCO4)cc2c1C	4	0	x	-2	7
SMILES	DRD3 agonist	D1 ag	D3 antag	D1 PAM	D1 antag
O=C(N/N=C/c1ccccn1)c1cc(-c2ccc(Br)cc2)nc2ccccc12	-52	1	-95*	-4	-5
CCC(CC)C(=O)Nc1c(C(=O)N2CCN(c3ccccc3F)CC2)oc2ccccc12	-1	-1	x	-1	-15
Cc1cc(C(=O)CN2C(=O)NC(c3ccccc3)(c3ccccc3)C2=O)c(C)n1Cc1ccco1	1	23	-1	-3	-4
CCOC(=O)c1ccc(NC(=O)c2c(O)c3ccccc3n(C)c2=O)cc1	x	-1	x	-4	-73*
Cc1cc(C)n(-c2ccc(C(=O)OC(C)C(=O)Nc3ccc(C(N)=O)cc3)cc2)n1 (configuration not stated)	10	4	11	-4	-31*
O=C(COc1ccccc1)Nc1nn[nH]n1	-2	0	-8	1	9
COc1ccc(N(Cc2ccccc2)S(=O)(=O)c2ccc(C)cc2)cc1	0	15	9	-7	-30*
Cc1ccc(NC(=O)Cc2ncon2)cc1Cl	1	1	6	-3	-45*
COc1ccccc1NC(=O)/C(C#N)=C/c1ccncc1	2	17	15	-4	-13
O=C(CCCN1C(=O)c2ccccc2C1=O)Nc1ccc(Br)cn1	0	0	17	1	-13
COC(=O)c1cc(Cl)cc(Cl)c1OS(=O)(=O)N(C)C	16	1	21	7	-30*
Cc1cc(OCC(=O)Nc2ccncc2)ccc1Br	-3	13	21	-2	-32*
C=C(C)Cn1c(SCC(=O)N/N=C/c2cccc(O)c2)nc2ccccc2c1=O	3	1	68	-11	-35*
Cc1nn(C(CC(=O)O)C(=O)O)c(C)c1Br (configuration not stated)	42*	0	-22	-4	-16
Cn1c(=O)[nH]c(=O)c2c1nc([N+](=O)[O-])n2Cc1ccccc1	-27	2	-82*	5	26
C=CCn1c(O)c(N=Nc2ccccc2)c2ccccc21	-12	6	-12	14	10
CCc1ccc(NC(=O)CCn2c(=O)c3cccn3c3ccccc32)cc1	-21	4	-54*	17	4
COc1ccc(C(NC(=O)C2CCN(Cc3ccc(Oc4ccccc4)cc3)CC2)c2ccccc2C)cn1 (configuration not stated)	-15	x	-79*	x	x
O=C(O)c1ccnc2c(O)cccc12	x	3	x	2	20

Screening results deposited in PubChem BioAssay by National Center for Advancing Translational Sciences (NCATS).
